Screens deposited in PubChem by National Center for Advancing Translational Sciences (NCATS).
Rows were chosen to be rich in hits. Some 11% of all compounds tested hit in one or more screens of this group.
NIH3T3 tox – Cytotoxic Profiling in NIH 3T3 Cell Line of Diverse Libraries Using Quantitative High-Throughput Screening; AID 1345082, 2018; 4.3% of 94,000 active; Potency, µM (series often up to 96.7 µM), most hits filed as inhibitors; NIH 3T3 viability, CellTiter-Glo ATP luminescence, 48-72 h; note: nearly all actives have a fitted effect of over 55% in size
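Cytotoxicity was measured by CellTiter-Glo ATP luminescence after 48 or 72 h compound exposure at 37 °C. Mouse NIH 3T3 fibroblasts were seeded at 400 cells/well and dosed by 23 nL pin transfer.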
HEK293 tox – Cytotoxic Profiling in HEK 293 Cell Line of Diverse Libraries Using Quantitative High-Throughput Screening. Potency, µM (titrated, usually from 115 µM), hits mostly inhibitors. 6.6% of 94,000 active. AID 1345083, 2018. HEK 293 viability, ATP luminescence (CellTiter-Glo), 48-72 h; note: nearly all actives have a fitted effect of over 60% in size
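CellTiter-Glo luminescence (cellular ATP) was read after 48 or 72 hr of compound exposure at 37 degree Celsius. Cells were HEK 293 plated at 250 cells/well.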
hNpr1 antagonist – Natriuretic polypeptide receptor (hNpr1) antagonism - Primary qHTS; Potency, µM (titrated, usually from 46.3 µM), usual class: inhibitors; HEK293 hNpr1 GloSensor cGMP, ANP-stimulated luminescence; AID 1347048, 2019; 1.6% of 76,000 active; calls by dose curve; note: nearly all actives have a fitted effect of over 60% in size
Target sequence (P16066 whole entry, looked up): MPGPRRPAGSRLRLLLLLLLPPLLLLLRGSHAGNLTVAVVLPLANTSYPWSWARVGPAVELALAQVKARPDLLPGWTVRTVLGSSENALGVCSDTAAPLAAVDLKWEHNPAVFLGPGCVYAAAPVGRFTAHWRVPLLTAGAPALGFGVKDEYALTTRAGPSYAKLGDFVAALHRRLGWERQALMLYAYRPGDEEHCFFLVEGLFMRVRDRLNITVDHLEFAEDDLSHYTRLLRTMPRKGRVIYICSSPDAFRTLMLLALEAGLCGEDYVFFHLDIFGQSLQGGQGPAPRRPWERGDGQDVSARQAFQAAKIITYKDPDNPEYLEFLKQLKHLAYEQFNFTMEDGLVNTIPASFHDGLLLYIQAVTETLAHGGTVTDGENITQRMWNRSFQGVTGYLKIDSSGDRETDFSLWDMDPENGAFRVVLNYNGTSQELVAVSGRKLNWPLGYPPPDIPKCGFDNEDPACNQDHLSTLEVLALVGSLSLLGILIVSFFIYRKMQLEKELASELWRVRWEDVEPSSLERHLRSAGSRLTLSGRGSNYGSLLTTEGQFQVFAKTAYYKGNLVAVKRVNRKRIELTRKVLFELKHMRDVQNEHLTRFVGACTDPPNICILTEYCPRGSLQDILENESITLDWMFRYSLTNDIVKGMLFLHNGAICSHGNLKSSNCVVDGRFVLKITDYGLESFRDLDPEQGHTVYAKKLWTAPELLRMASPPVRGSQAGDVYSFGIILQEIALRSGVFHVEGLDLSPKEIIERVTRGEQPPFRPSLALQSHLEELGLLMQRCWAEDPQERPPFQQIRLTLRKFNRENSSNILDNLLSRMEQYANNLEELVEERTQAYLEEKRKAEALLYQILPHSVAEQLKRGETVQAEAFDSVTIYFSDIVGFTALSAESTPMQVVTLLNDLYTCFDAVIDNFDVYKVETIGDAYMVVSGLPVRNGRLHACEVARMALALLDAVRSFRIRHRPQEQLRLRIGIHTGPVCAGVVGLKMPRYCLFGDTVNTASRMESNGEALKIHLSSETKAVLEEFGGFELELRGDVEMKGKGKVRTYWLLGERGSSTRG
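HEK293 cells stably expressing human Npr1 and cGMP GloSensor pGS-40F, loaded 2 h with 2% GloSensor reagent, given compound 30 min at room temperature. Luminescence read before and 20 min after 0.1 nM hNppA.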
FLuc inh – Firefly luciferase inhibition profiling of diverse chemical library using quantitative high-throughput screening; purified P. pyralis luciferase, luminescence, biochemical; Potency, µM (top dose mostly 115 µM), actives largely listed as inhibitors; 2.5% of 76,000 active; AID 1347043, 2019; note: nearly all actives have a fitted effect of over 65% in size
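Purified P. pyralis luciferase (10nM final) in 50mM Tris acetate pH 7.5, 10mM Mg acetate, 0.01% Tween-20, 0.05% BSA with 10uM D-luciferin and 10uM ATP. Compounds titrated qHTS. Luminescence imaged on CCD.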
A number is an active result; - = inactive; ? = inconclusive; . = no result given. Unless noted, calls come from the whole dose curve; as a rule, active = well fitted curve in the direction sought with a large enough effect; inconclusive = small, poorly fitted or top-dose-only effect, or another doubt; inactive = no such curve, though single readings can be large; an effect the other way counts as inactive or inconclusive.

SMILES | NIH3T3 tox | HEK293 tox | hNpr1 antagonist | FLuc inh
COc1ccccc1N1CCN(c2ncccc2CNC(=O)c2ccco2)CC1 | - | ? | - | -
Cc1ccc(-n2nc3n(c2=O)CCN(C(=O)c2ccc(C(F)(F)F)cc2)C3)cc1 | - | - | - | -
COc1ccc2[nH]c(C[C@@H]3C[C@@H](C(C)C)[C@H](CNC(=O)c4cnccn4)C=C3C)nc2n1 | 100µM | 63µM | - | -
CC1(C)CN(Cc2cn(Cc3ccccc3)nc2-c2cc3ccccc3o2)CCO1 | ? | ? | - | -
COc1cc(CNc2nc(-c3c(C)noc3C)cc3cc(CN(C)C)oc23)cc(OC)c1 | ? | ? | - | -
N#Cc1cccc(-c2c(C(=O)NCc3ccc(Cl)cc3)nc3sccn23)c1 | 35µM | ? | . | .
Cc1cccc(C(=O)N2CC(N(Cc3ccncc3)CC3CC3)C2)c1 | ? | - | . | .
CCOc1ccccc1CN1CCCCCCNC(=O)CC1c1ccccc1 (configuration not stated) | 25µM | 32µM | - | -
CCCN1CCC2(CCN(C(=O)OC)CC2)Oc2ccccc21 | ? | 100µM | - | -
CCCOc1cc(C)c2c(c1C)C[C@H](C(C)C(=O)NCc1ccc(OC)cc1)CC2 (some centres not stated) | - | - | - | -
O=C(CCN1CCCCO1)N1CCCC(CCc2ccc(F)c(F)c2)C1 (configuration not stated) | - | ? | - | -
CCc1noc(-c2cn(C3CCN(C(=O)c4sccc4C)CC3)nn2)n1 | - | - | - | -
O=C(NCCN1CCOCC1)c1ccc(-c2ccc(N3CCCCCC3)nc2)cc1 | 35.5µM | 35.5µM | - | ?
Cc1ccccc1CNC[C@H]1Cn2cc(-c3ccccc3)nc2CO1 | ? | 100µM | - | -
N#Cc1ccc(CN2CCC3(C2)NC(=O)c2ccccc2O3)cc1 (configuration not stated) | - | - | - | -
CCN1c2cc(C(=O)Nc3ccc(F)c(Cl)c3)ccc2C(=O)N2CCCCCC21 (configuration not stated) | 32µM | 16µM | - | -
CC(C)CC(=O)Nc1ccc([C@H]2OCC(=O)N(Cc3nccn3C)[C@@H]2CO)cc1 | - | - | - | -
COc1ccccc1N1CCCc2ncc(C(=O)N3CCCC[C@@H]3Cc3ccccc3)cc21 | ? | ? | - | -
CC1=C[C@@H](CNc2ccccn2)[C@H](C(C)C)C[C@H]1Cc1nnc(-c2ccc(C)cc2)o1 | 40µM | 35µM | ? | -
CC(Nc1ccc(-c2nc(CCCc3ccccc3)no2)cn1)c1cnn(C)c1 (configuration not stated) | ? | ? | - | 16µM
O=C(NCCCN1CCOCC1)c1ccc(-c2ccc(N3CCCCCC3)nc2)cc1 | ? | 35.5µM | - | ?
COc1cccc(-c2ccc(C(=O)N3CCC(NC(=O)Nc4ccc(Cl)cc4)CC3)cc2)c1 | 28.2µM | 10µM | . | .
O=C(Nc1cccc(F)c1)Nc1cccc(-c2nnc3n2CCCC3)c1 | - | - | - | -
O=C(NC1CCCN(c2cc(-c3ccc(F)cc3)[nH]n2)C1)c1ccc2cc[nH]c2c1 (configuration not stated) | 35µM | 35µM | - | 28µM
O=C(C1CCN(c2nccc(Nc3ccccc3Cl)n2)CC1)N1CCOCC1 | - | ? | . | .
SMILES | NIH3T3 tox | HEK293 tox | hNpr1 antagonist | FLuc inh
CC(C)(Oc1nn(Cc2cccc(Cl)c2)c2ccccc12)C(=O)NC1CCC(O)CC1 (configuration not stated) | ? | ? | - | -
CCn1c(C2CCCN(C(=O)NC(C)C)C2)nn(C)c1=O (configuration not stated) | - | - | - | -
CC(C)(C)C(=O)N1CC[C@@H](CC(=O)O)[C@@H](CC2=NCCc3ccc(C(C)(C)C)cc32)C1 | 100µM | - | - | -
O=C(NCCc1ccc(Cl)cc1)c1cc(-c2cccs2)c2cccn2n1 | ? | 44.7µM | . | .
CN(C)c1ccc(-c2ccnc(N[C@H]3CO[C@H]4[C@@H]3OC[C@H]4OC(=O)Nc3cccc(C(F)(F)F)c3)n2)cc1 | ? | 31.6µM | - | -
Cc1ccc([S+](=O)([O-])NC2CCN(Cc3ccc(-c4ccsc4)cc3)C2)cc1 (configuration not stated) | ? | 44.7µM | . | .
Cc1nc(CN2Cc3nc(-c4cnn(Cc5ccccc5)c4)ccc3OCC2=O)cs1 | - | ? | ? | -
COc1ccc(-c2nc(C)nc3c2CN(C(=O)Cc2ccc(F)cc2)CC3)cc1 | - | - | . | .
CCc1ccc(N2CC(c3noc(-c4ccc(OC)cc4)n3)CC2=O)cc1 (configuration not stated) | ? | ? | - | -
Cc1cccc(CN2CCNc3cc(-c4ccnc(C)c4)ncc3C2)c1 | ? | 40µM | - | ?
COc1cccc(CN2CCCC3(Cc4ccccc4CNC3=O)C2)c1 (configuration not stated) | - | - | . | .
Cc1cc(OC2CN(Cc3cccc4ccccc34)C2)ccc1F | ? | 100µM | - | -
COc1cccc(CN2Cc3nc(-c4cccc(NC(C)=O)c4)ccc3OCC2=O)c1 | ? | 79µM | - | -
Cc1nn2c(c1-c1ccccc1OCc1ccccc1)N(Cc1ccccc1)CCC2 | ? | ? | - | -
c1ccc(CN2CCC[C@H]2c2nc(-c3ccc(-n4ccnc4)nc3)no2)cc1 | ? | 89µM | - | -
CC(=O)NCCNC[C@@H]1C=C(C)[C@H](Cc2nnc(-c3ccccc3)o2)C[C@H]1C(C)C | 89µM | 56µM | - | -
O=C(CNC(=O)c1cccc(-c2ccsc2)c1)NCc1cccc(F)c1 | - | ? | . | .
O=C(C1CCCC1)N1CCc2nc(-c3ccc(Cl)cc3)nc(-c3ccccc3)c2C1 | ? | 18µM | - | ?
CCC1Oc2ccc(NS(=O)(=O)c3ccc(Cl)cc3)cc2CN(Cc2ccc(F)cc2)C1=O (configuration not stated) | 14µM | ? | - | -
COc1ccc(NC(=O)N2CCc3c(C(=O)Nc4ccccc4)cccc32)cc1 | ? | ? | 4.5µM | ?
COc1ncc(CN2CCC3(CC2)OC(=O)N(Cc2ccccc2)C3(C)c2ccccc2)cn1 (configuration not stated) | - | ? | - | -
COc1cccc(C(=O)N2CC(Oc3ccccc3-c3nc(-c4ccccc4)no3)C2)c1 | ? | 20µM | - | ?
Cc1nn2c(c1-c1ccccc1Oc1ccccc1)N(C(=O)Cc1ccccc1)CCC2 | ? | 79µM | ? | -
Oc1ccc(-c2nc(C3CC3)nc3c2CN(CC2CCCCC2)CC3)cc1 | ? | 79µM | - | -
CCCS(=O)(=O)N1CC(c2nc(Cc3cccnc3)no2)C1 | - | - | . | .
